Source: PubChem BioAssay (National Center for Advancing Translational Sciences (NCATS))
An excerpt weighted towards active compounds, which were near 7.8% of everything screened.
LASV entry inh: blocks Lassa virus binding to or entry into cells; Lassa virus pseudotype entry inhibition, cell reporter; 1.2% of 300,000 active; Potency, µM (highest dose often 37.9 µM), actives largely listed as inhibitors; calls by dose curve; tested in HEK293 cells; also: nearly all actives have a fitted effect of over 50% in size
Vaccinia mCherry: inhibitors of vaccinia virus infection (mCherry reporter signal). 0.63% of 310,000 active. AID 720579. Potency, µM (series often up to 36.5 µM), most hits filed as inhibitors. Vaccinia virus mCherry reporter infection, fluorescence; calls by dose curve; tested in A549 cells; also: nearly all actives have a fitted effect of over 35% in size
Vaccinia Venus: inhibitors of vaccinia virus (Venus reporter) | Vaccinia virus Venus reporter expression, fluorescence | Potency, µM (highest dose often 36.5 µM), hits mostly inhibitors | 0.46% of 330,000 active; calls by dose curve; tested in A549 cells; also: nearly all actives have a fitted effect of over 30% in size
HCV inh: HCV inhibition | 3.4% of 340,000 active | AID 651820 | Huh7.5.1 HCVcc-Cre infection, luciferase reporter, 44 h | Potency, µM (highest dose often 41.8 µM), actives largely listed as inhibitors; active = well fitted inhibition curve with a large enough effect; inconclusive = small, poorly fitted or top-dose-only effect, or another doubt; inactive = no such curve, though single readings can be large or run the other way
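After 44 h co-culture of compound, cells and HCVcc-Cre (~0.5 moi), substrate is added for 15 min at room temperature and luciferase measured over 15 sec. Cells were seeded at 1,000/well and pre-cultured 4 h.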
Marburg entry inh: inhibitors of Marburg virus binding or cell entry. Marburg virus pseudotyped entry inhibition, cell reporter. 1.8% of 300,000 active. Potency, µM (titrated, usually from 37.8 µM), usual class: inhibitors; calls by dose curve; tested in HEK293 cells
HCMV inh: inhibitors of human cytomegalovirus; AID 1259415; activity change, negative = inhibition, % at 57.5 µM; HFF cells, HCMV-luciferase reporter, 72 h; hits give low values; 4.5% of 410,000 active; in the data active = activity change below about -60%; inconclusive = no clear call, values can overlap the other calls; inactive = above about -39%
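Inhibition of viral replication was scored as loss of reporter luminescence in HFFs infected with HCMV-luciferase (MOI 1 PFU/cell) for 72 h; compounds tested at 2 doses, normalized to buffer and Salinomycin controls.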
Each line names hits and unclear results; the compound was inactive in the other large screens.

COCC(=O)Nc1cc(C(=O)N2CC3CCCC2C3)c2c(c1)nc(-c1ccncc1)n2C (centres undefined)	none (no result: LASV entry inh, HCV inh, Marburg entry inh, HCMV inh)
CN1CCN(CC(=O)Nc2c(C(=O)c3ccccc3)oc3ccccc23)CC1	LASV entry inh inconclusive, HCV inh 11µM, Marburg entry inh inconclusive, HCMV inh inconclusive
COc1ccccc1C(=O)Nc1c(C)cc(Br)cc1C	HCV inh inconclusive, HCMV inh -61 (no result: LASV entry inh, Vaccinia mCherry, Vaccinia Venus, Marburg entry inh)
COc1cc(F)c(S(=O)(=O)Nc2c(C)n(C)n(-c3ccccc3)c2=O)cc1OC	none (no result: HCV inh, Marburg entry inh)
CC(C)CCC(CCNCc1ccccn1)c1ccc2c(c1)OCO2 (centres undefined)	none (no result: LASV entry inh, Vaccinia mCherry, Vaccinia Venus, Marburg entry inh)
CCOc1cc(/C=N/NC(=O)c2cccc([N+](=O)[O-])c2)ccc1OS(=O)(=O)c1ccccc1	LASV entry inh inconclusive, HCV inh 8.91µM, Marburg entry inh inconclusive (no result: Vaccinia mCherry, Vaccinia Venus)
O=C(c1ccc(Cl)cc1)N1CCN(CCOc2ccccc2)CC1	HCV inh inconclusive
CC(C)Oc1ccccc1C1CC(=O)Nc2cc3c(cc21)OCO3 (centres undefined)	LASV entry inh inconclusive, HCV inh 11.2µM, Marburg entry inh 6.51µM, HCMV inh -100.9 (no result: Vaccinia mCherry, Vaccinia Venus)
COc1ccc(N2CCN(C(c3ccccc3OC)c3nnnn3C3CCCC3)CC2)cc1 (centres undefined)	LASV entry inh inconclusive, HCV inh inconclusive, Marburg entry inh inconclusive (no result: Vaccinia mCherry)
Cc1cccc(N2CCN(c3ncnc4c3nc3n4CCCCC3)CC2C)c1 (centres undefined)	LASV entry inh inconclusive, Vaccinia mCherry inconclusive, Vaccinia Venus inconclusive, HCMV inh -98.4 (no result: HCV inh, Marburg entry inh)
Cc1cc(C(C)(C)C)oc1C(=O)N(CC(=O)NC1CCCC1)c1c(C)cccc1C	LASV entry inh inconclusive, Vaccinia mCherry inconclusive, Vaccinia Venus inconclusive, HCV inh 10µM, Marburg entry inh 10µM
CCN1C(=O)[C@H]2[C@H]3[C@H](O)[C@H](O)C/C(=N\OC[C@H]4O[C@H](c5ccccc5)C=C[C@@H]4Oc4ccc(OC)cc4)[C@@H]3CC[C@H]2C1=O	none (no result: LASV entry inh, Vaccinia mCherry, Vaccinia Venus, HCV inh, HCMV inh)
CCc1cc(-c2n[nH]c(CCC(=O)O)c2-c2nc3ccccc3n2C)c(O)cc1O	none
COc1ccc(S(=O)(=O)Nc2cc3c(C(C)=O)c(C)oc3c3ccccc23)cc1	LASV entry inh inconclusive, Vaccinia Venus inconclusive, HCV inh 18µM, Marburg entry inh inconclusive, HCMV inh -76
COC(=O)c1ccc(NS(=O)(=O)c2cc3c4c(c2)CCN4C(=O)CC3)cc1	none
CCOC(=O)CSc1nnnn1-c1cc(OC)c(Cl)cc1OC	HCV inh inconclusive
CC(=O)c1c(C)[nH]c(C(=O)OCC(=O)NCc2ccc(Cl)cc2)c1C	HCV inh 11µM (no result: LASV entry inh, Vaccinia mCherry, Vaccinia Venus, Marburg entry inh)
Cc1ccc(S(=O)(=O)Nc2ccccc2-c2ccccc2NS(=O)(=O)c2ccc(C)cc2)cc1	Marburg entry inh inconclusive (no result: Vaccinia mCherry)
O=C(c1ccccc1)c1ccc(OCCCN2CCCC2)cc1	none
CCOc1ccc2c(c1)c(N=NC(N)=S)c(O)n2C	none (no result: LASV entry inh, Vaccinia mCherry, Vaccinia Venus, Marburg entry inh)
COc1ccccc1Nc1ncc(C(=O)N2CCN(Cc3ccc(OC)c(OC)c3OC)CC2)c2ccccc12	LASV entry inh 12.6µM, HCV inh 12.6µM, Marburg entry inh inconclusive
COc1cccc(NC(=S)Nc2cc(C)cc(C)n2)c1	HCV inh inconclusive, Marburg entry inh inconclusive, HCMV inh -67
CCOC(=O)Cc1nnc2c(Nc3ccc(Cl)cc3)nc3nonc3n12	LASV entry inh inconclusive, Vaccinia mCherry inconclusive, Vaccinia Venus inconclusive, HCV inh inconclusive, Marburg entry inh inconclusive, HCMV inh -74
COc1ccc(CNC(=O)CCc2c(C)nc3nc(CNC(=O)OC(C)(C)C)nn3c2C)cc1	none (no result: HCV inh)
COc1ccc(Nc2ncc(C(=O)N3CCN(Cc4ccccc4)CC3)c3ccccc23)cc1	LASV entry inh inconclusive, HCV inh 10µM, Marburg entry inh inconclusive (no result: Vaccinia mCherry, Vaccinia Venus)
COc1cccc(Oc2nnnn2-c2ccccc2)c1	none (no result: Vaccinia mCherry, Vaccinia Venus)
Cc1ccc(S(=O)(=O)N[C@@H]2COC(=O)[C@@H](C)COC(=O)C/C=C/[C@H]2C)cc1	none (no result: LASV entry inh, Vaccinia mCherry, Vaccinia Venus, HCV inh, HCMV inh)
CC[C@H](C)[C@H](NC(=O)OCc1ccccc1)C(=O)OCC(=O)N1CCN(c2ccc(OC)cc2)CC1	HCV inh 13µM (no result: LASV entry inh, Vaccinia mCherry, Vaccinia Venus, Marburg entry inh)
CCc1ccc(-c2csc3ncn(CC)c(=O)c23)cc1	none (no result: LASV entry inh, Marburg entry inh)
CCOc1cc(/C=C/c2ccc3cccc([N+](=O)[O-])c3n2)ccc1O	LASV entry inh inconclusive, Vaccinia mCherry inconclusive, Vaccinia Venus inconclusive, HCV inh inconclusive, Marburg entry inh inconclusive, HCMV inh -99.3
Cc1ccc(S(=O)(=O)Nc2cccc3cccnc23)cc1	LASV entry inh inconclusive, Vaccinia mCherry inconclusive, Vaccinia Venus inconclusive, HCV inh inconclusive, Marburg entry inh inconclusive, HCMV inh -105
Cn1cnnc1Sc1ccc(CN2CCOc3ccc(C4=Cc5ccccc5C4)cc3C2)o1	none (no result: LASV entry inh, HCV inh, Marburg entry inh, HCMV inh)
O=C(Nc1nc2ccc3ccccc3c2s1)c1ccc(N2CCCCC2)c([N+](=O)[O-])c1	HCMV inh inconclusive
COc1ccc(C(O)c2nc3ccccc3n2C)cc1OC (centres undefined)	Vaccinia mCherry inconclusive, HCV inh 2.8µM, Marburg entry inh inconclusive, HCMV inh -88
O=C(N/N=C/c1ccc([N+](=O)[O-])o1)c1cc(-c2cccc(Br)c2)nc2ccccc12	LASV entry inh inconclusive, HCV inh 10µM, Marburg entry inh inconclusive, HCMV inh -70
Cc1ccccc1C(=O)NC1CCN(CC(=O)Nc2c(C)cccc2C)CC1	none (no result: Vaccinia mCherry, Vaccinia Venus)
O=c1oc(-c2cccs2)nc2sc3c(c12)CCCC3	LASV entry inh inconclusive
CCOC(=O)Cc1csc(NC(=O)c2ccc(NC(C)=O)cc2)n1	none (no result: Vaccinia mCherry)
C/C(=N\NC(N)=S)C1(C)CCCCC1	Vaccinia mCherry inconclusive, Vaccinia Venus inconclusive, HCMV inh -61.1
CCc1c(C(=O)NCc2ccccc2Cl)[nH]c(C)c1C(C)=O	LASV entry inh inconclusive, Marburg entry inh inconclusive, HCMV inh inconclusive
